Source: PubChem BioAssay AID1159580 (chemical genetic matrix, 2015)
Among all 5,500 compounds or so, about 2,000 (36%) were called active. Not shown: some 18% with an inconclusive outcome. Rule as the data show it: active = normalized growth mostly below about 0.91 (no sharp cut-off); inconclusive = no clear call, values can overlap the other calls; inactive = mostly above about 0.92. The list shows a part of the results.

Assay: chemical genetic growth profiling, strain panel (AID 1159580);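 also: tested at 20 µM; growth read once vehicle control cultures reached saturation at 30 °C; 1 = growth at the plate median or of vehicle wells; lower values mean less growth of the strain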
Conditions: growth OD

Measured: normalized growth

COc1cc(C)c2c(=O)c3c(O)cc(OC)cc3oc2c1
inactive: S. cerevisiae deletion strains, locus YAL013W, strain DEP1, hits give low values 1.01 | S. cerevisiae deletion strains, locus YBR021W, strain FUR4, hits give low values 0.968 | S. cerevisiae deletion strains, locus YBR229C, strain ROT2, hits give low values 1.02 | S. cerevisiae deletion strains, locus YCL029C, strain bik1, hits give low values 0.991 | S. cerevisiae deletion strains, locus YDL035C, strain GPR1, hits give low values 1.01 | S. cerevisiae deletion strains, locus YDL074C, strain BRE1, hits give low values 1.02 | S. cerevisiae deletion strains, locus YDL101C, strain DUN1, hits give low values 1.02 | S. cerevisiae deletion strains, locus YDL134C, strain PPH21, hits give low values 1.01 | S. cerevisiae deletion strains, locus YDL185W, strain tfp1, hits give low values 0.991 | S. cerevisiae deletion strains, locus YDL192W, strain arf1, hits give low values 0.986 | S. cerevisiae deletion strains, locus YDR101C, strain arx1, hits give low values 0.981 | S. cerevisiae deletion strains, locus YDR150W, strain NUM1, hits give low values 1.02 | S. cerevisiae deletion strains, locus YDR162C, strain NBP2, hits give low values 1.02 | S. cerevisiae deletion strains, locus YDR318W, strain mcm21, hits give low values 0.986 | S. cerevisiae deletion strains, locus YDR388W, hits give low values 0.981 | S. cerevisiae deletion strains, locus YDR502C, strain sam2, hits give low values 0.982 | S. cerevisiae deletion strains, locus YEL061C, strain CIN8, hits give low values 1.01 | S. cerevisiae deletion strains, locus YER110C, hits give low values 0.977 | S. cerevisiae deletion strains, locus YER155C, strain BEM2, hits give low values 1 | S. cerevisiae deletion strains, locus YER167W, strain BCK2, hits give low values 1.01 | S. cerevisiae deletion strains, locus YGL078C, strain dbp3, hits give low values 0.976 | S. cerevisiae deletion strains, locus YGL086W, strain mad1, hits give low values 0.982 | S. cerevisiae deletion strains, locus YGL248W, strain PDE1, hits give low values 1.02 | S. cerevisiae deletion strains, locus YGR078C, strain PAC10, hits give low values 1 | S. cerevisiae deletion strains, locus YGR135W, strain pre9, hits give low values 0.977 | S. cerevisiae deletion strains, locus YGR229C, strain SMI1, hits give low values 0.996 | S. cerevisiae deletion strains, locus YGR252W, strain gcn5, hits give low values 0.929 | S. cerevisiae deletion strains, locus YHR030C, strain SLT2, hits give low values 1.01 | S. cerevisiae deletion strains, locus YHR079C, strain IRE1 (second series), hits give low values 0.977 | S. cerevisiae deletion strains, locus YHR094C, strain hxt1, hits give low values 0.991 | S. cerevisiae deletion strains, locus YHR129C, strain ARP1, hits give low values 1.01 | S. cerevisiae deletion strains, locus YHR200W, strain rpn10, hits give low values 0.975 | S. cerevisiae deletion strains, locus YIL066C, strain RNR3, hits give low values 1.01 | S. cerevisiae deletion strains, locus YIL073C, strain SPO22, hits give low values 0.967 | S. cerevisiae deletion strains, locus YIL125W, strain kgd1, hits give low values 0.984 | S. cerevisiae deletion strains, locus YIR030C, strain dcg1, hits give low values 0.994 | S. cerevisiae deletion strains, locus YJL095W, strain BCK1, hits give low values 0.995 | S. cerevisiae deletion strains, locus YJL134W, strain LCB3, hits give low values 1.01 | S. cerevisiae deletion strains, locus YJL168C, strain set2, hits give low values 0.982 | S. cerevisiae deletion strains, locus YJL187C, strain SWE1 (second series), hits give low values 1.02 | S. cerevisiae deletion strains, locus YJR043C, strain POL32, hits give low values 0.999 | S. cerevisiae deletion strains, locus YJR075W, strain HOC1, hits give low values 1.01 | S. cerevisiae deletion strains, locus YKL009W, strain mrt4, hits give low values 0.984 | S. cerevisiae deletion strains, locus YKL068W, hits give low values 0.993 | S. cerevisiae deletion strains, locus YKL085W, strain MDH1 (second series), hits give low values 1.03 | S. cerevisiae deletion strains, locus YKL085W, strain MDH1, hits give low values 1.03 | S. cerevisiae deletion strains, locus YKL190W, strain CNB1, hits give low values 1.01 | S. cerevisiae deletion strains, locus YKR001C, strain vps1, hits give low values 0.982 | S. cerevisiae deletion strains, locus YLR039C, strain RIC1, hits give low values 1.04 | S. cerevisiae deletion strains, locus YLR058C, strain SHM2, hits give low values 1.02 | S. cerevisiae deletion strains, locus YLR102C, strain apc9, hits give low values 0.982 | S. cerevisiae deletion strains, locus YLR262C, strain YPT6, hits give low values 1.04 | S. cerevisiae deletion strains, locus YLR268W, strain sec22, hits give low values 0.987 | S. cerevisiae deletion strains, locus YLR330W, strain CHS5, hits give low values 1.02 | S. cerevisiae deletion strains, locus YLR342W, strain FKS1 (second series), hits give low values 0.996 | S. cerevisiae deletion strains, locus YLR371W, strain rom2, hits give low values 0.984 | S. cerevisiae deletion strains, locus YLR418C, strain cdc73, hits give low values 0.981 | S. cerevisiae deletion strains, locus YML016C, strain PPZ1, hits give low values 1.02 | S. cerevisiae deletion strains, locus YML032C, strain rad52, hits give low values 0.978 | S. cerevisiae deletion strains, locus YML124C, strain tub3, hits give low values 0.985 | S. cerevisiae deletion strains, locus YMR078C, strain ctf18, hits give low values 0.993 | S. cerevisiae deletion strains, locus YMR223W, strain ubp8, hits give low values 0.98 | S. cerevisiae deletion strains, locus YMR263W, strain SAP30, hits give low values 1.01 | S. cerevisiae deletion strains, locus YMR307W, strain GAS1, hits give low values 0.976 | S. cerevisiae deletion strains, locus YNL067W, strain RPL9B, hits give low values 1.01 | S. cerevisiae deletion strains, locus YNL128W, strain TEP1, hits give low values 1.01 | S. cerevisiae deletion strains, locus YNL153C, strain GIM3, hits give low values 1.01 | S. cerevisiae deletion strains, locus YNL233W, strain BNI4, hits give low values 1.01 | S. cerevisiae deletion strains, locus YNL250W, strain rad50, hits give low values 0.992 | S. cerevisiae deletion strains, locus YNL271C, strain bni1, hits give low values 0.98 | S. cerevisiae deletion strains, locus YNL298W, strain CLA4, hits give low values 0.976 | S. cerevisiae deletion strains, locus YNL307C, strain MCK1, hits give low values 0.981 | S. cerevisiae deletion strains, locus YNL322C, strain KRE1, hits give low values 1.01 | S. cerevisiae deletion strains, locus YNR052C, strain pop2, hits give low values 0.978 | S. cerevisiae deletion strains, locus YOL006C, strain TOP1, hits give low values 1.05 | S. cerevisiae deletion strains, locus YOL012C, strain htz1 1.37 | S. cerevisiae deletion strains, locus YOL147C, strain pex11, hits give low values 0.985 | S. cerevisiae deletion strains, locus YOR061W, strain CKA2, hits give low values 1.02 | S. cerevisiae deletion strains, locus YOR069W, strain VPS5, hits give low values 1.01 | S. cerevisiae deletion strains, locus YOR136W, strain idh2, hits give low values 0.979 | S. cerevisiae deletion strains, locus YOR144C, strain elg1, hits give low values 0.99 | S. cerevisiae deletion strains, locus YOR184W, strain ser1, hits give low values 0.969 | S. cerevisiae deletion strains, locus YOR316C, strain cot1, hits give low values 0.982 | S. cerevisiae deletion strains, locus YPL055C, strain LGE1, hits give low values 1.01 | S. cerevisiae deletion strains, locus YPL241C, strain CIN2, hits give low values 0.99 | S. cerevisiae deletion strains, locus YPR119W, strain clb2, hits give low values 0.98 | S. cerevisiae deletion strains, locus YPR141C, strain kar3, hits give low values 1 | S. cerevisiae deletion strains, locus YPR163C, strain tif3, hits give low values 0.988 | S. cerevisiae deletion strains, locus YPR167C, strain met16, hits give low values 0.985 | S. cerevisiae deletion strains, strain wtn01, hits give low values 0.986 | S. cerevisiae strains, strain wild type, hits give low values 1.01
